Test results taken from PubChem BioAssay AID1159580 (chemical genetic matrix, 2015).
The whole screen tested about 5,500 compounds, of which about 2,000 (36%) were called active. Inconclusive results (about 18%) are left out. Rule as the data show it: active = normalized growth mostly below about 0.91 (no sharp cut-off); inconclusive = no clear call, values can overlap the other calls; inactive = mostly above about 0.92. The list shows a part of the results.

Test: chemical genetic growth profiling, strain panel (AID 1159580);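 also: tested at 20 µM; growth read once vehicle control cultures reached saturation at 30 °C; 1 = growth at the plate median or of vehicle wells; lower values mean less growth of the strain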
Conditions: S. cerevisiae deletion strains, growth OD

Measured: normalized growth

C[C@H]1CC2C3CCC4=CC(=O)C=C[C@]4(C)[C@@]3(Cl)[C@@H](O)C[C@]2(C)[C@@]1(O)C(=O)CO (stereo partly drawn)
inactive: locus YAL013W, strain DEP1, hits give low values 0.982 | locus YAL040C, strain CLN3, hits give low values 1.03 | locus YCL061C, strain MRC1 (second series), hits give low values 1.01 | locus YER002W, strain NOP16, hits give low values 0.997 | locus YGR078C, strain PAC10, hits give low values 0.989 | locus YGR229C, strain SMI1, hits give low values 0.994 | locus YJR075W, strain HOC1, hits give low values 1.01 | locus YMR263W, strain SAP30, hits give low values 1.01 | locus YNL153C, strain GIM3, hits give low values 0.981 | locus YNL175C, strain NOP13, hits give low values 0.994 | locus YNL197C, strain WHI3, hits give low values 0.934 | locus YNL224C, strain SQS1, hits give low values 0.967 | locus YOR083W, strain WHI5 (second series), hits give low values 0.954
